Screening data deposited in PubChem by National Center for Advancing Translational Sciences (NCATS).
SW480 rereplic – A quantitative high throughput screen for small molecules that induce DNA re-replication in SW480 colon adenocarcinoma cells | SW480 DNA re-replication, Hoechst DNA content imaging, 48 h | Potency, µM (highest dose often 46.1 µM), without a hit: at the top dose re-replication activation, most hits filed as activators | actives 1.8% (n = 340,000) | AID 624297, 2012; also: % of control where 0% means no effect; nearly all actives have a fitted effect of over 55% in size
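Readout is total intensity of Hoechst-stained nuclei, excited at 405 nm and collected at 500-530 nm. Compound treatment lasted 48 hr at 37 C in 5% CO2 before staining.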
MCF10A rerep – A quantitative high throughput screen for small molecules that induce DNA re-replication in MCF 10a normal breast cells; MCF 10A DNA re-replication, Hoechst nuclear intensity, 48 h; Potency, µM (series often up to 46.1 µM), for the others: at the top dose activity, positive = re-replication, usual class: activators; actives 2.9% (n = 350,000); AID 624296, 2012; also: % of control where 0% means no effect; nearly all actives have a fitted effect of over 50% in size
KB-V1 MDR tox – qHTS assay for MDR1-selective chemotherapeutics: Primary screen using the drug-selected MDR subline cells KB-V1; KB-V1 MDR cells viability, CellTiter-Glo, 72 h; Potency, µM (doses to about 46.1 µM), actives largely listed as cytotoxic; actives 3.4% (n = 400,000); AID 1347076, 2019; also: % is scaled to controls: 0 for no effect and ±100 for the full control effect; nearly all actives have a fitted effect of over 60% in size
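Drug-selected KB-V1 cells, grown in DMEM lacking phenol red with 10% FBS, receive compound titrations; after three days at 37 degrees C, surviving cell ATP is quantified by CellTiter-Glo luminescence and responses normalized and curve-fitted.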
KB-3-1 cytotox – qHTS assay for MDR1-selective chemotherapeutics: Primary screen using the parental adenocarcinoma cell KB-3-1; actives 1.4% (n = 400,000); Potency, µM (highest dose often 46.1 µM), actives largely listed as cytotoxic; AID 1347075, 2019; KB-3-1 viability, CellTiter-Glo ATP luminescence, 72 h; also: % is scaled to controls: 0 for no effect and ±100 for the full control effect; nearly all actives have a fitted effect of over 60% in size
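Viability of parental KB-3-1 cells, measured by CellTiter-Glo luminescence, followed a 72 h incubation at 37 °C with pinned compounds in phenol-red-free DMEM containing 10% FBS.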
VP16 counter – VP16 counterscreen qHTS for inhibitors of ROR gamma transcriptional activity; actives 3.5% (n = 310,000); Drosophila S2 Gal4-VP16 UAS-luciferase, luminescence, 20 h; Potency, µM (series often up to 53.6 µM), without a hit: top-dose activity, negative = inhibition, actives largely listed as inhibitors;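 also: Gal4-VP16 expression switched on by copper sulfate through the metallothionein promoter; % is scaled to controls: 0 for no effect and ±100 for the full control effect; nearly all actives have a fitted effect of over 50% in size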
RORg inh – qHTS for inhibitors of ROR gamma transcriptional activity | Nuclear receptor ROR-gamma (Mus musculus), P51450 | Drosophila S2 Gal4-RORgamma UAS-luciferase reporter, 20 h | Potency, µM (top dose mostly 53.6 µM), for the others: at the top dose activity change, negative = inhibition, usual class: inhibitors | actives 5.4% (n = 310,000) | AID 2551, 2010; also: % is scaled to controls: 0 for no effect and ±100 for the full control effect; nearly all actives have a fitted effect of over 60% in size
Target sequence (P51450 whole entry, looked up, the tested form may be a part): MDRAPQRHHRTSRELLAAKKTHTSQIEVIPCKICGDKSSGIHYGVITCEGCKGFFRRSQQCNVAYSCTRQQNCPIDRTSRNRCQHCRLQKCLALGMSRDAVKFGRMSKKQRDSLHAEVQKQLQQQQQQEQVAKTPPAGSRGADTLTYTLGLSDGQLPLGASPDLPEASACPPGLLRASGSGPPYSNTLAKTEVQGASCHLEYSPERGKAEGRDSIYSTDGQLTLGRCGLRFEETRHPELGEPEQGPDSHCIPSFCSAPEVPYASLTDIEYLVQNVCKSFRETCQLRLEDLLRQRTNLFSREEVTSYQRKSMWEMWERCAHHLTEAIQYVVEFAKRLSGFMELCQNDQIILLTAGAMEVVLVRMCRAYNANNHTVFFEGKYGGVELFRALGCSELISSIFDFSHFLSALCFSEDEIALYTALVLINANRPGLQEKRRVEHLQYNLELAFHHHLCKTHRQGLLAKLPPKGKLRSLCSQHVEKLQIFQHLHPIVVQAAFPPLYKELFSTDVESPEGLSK
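Stable Schneider cell line, Gal4 DNA-binding domain fused to ROR gamma, UAS-luciferase. Cmpd 1 hr RT → CuSO4 700 uM final → 20 hr RT → luciferase reagent 10 min → luminescence.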
Active calls of the source: *; i = inactive; ? = inconclusive; / = not tested or not shown; [ ] = remark or other dose. Hits are enriched below; roughly 10% of the tested compounds scored in any of these assays. Calls follow the shape of the dose curve; as a rule, active = well fitted curve in the direction sought with a large enough effect; inconclusive = small, poorly fitted or top-dose-only effect, or another doubt; inactive = no such curve, though single readings can be large; an effect the other way counts as inactive or inconclusive. Potency is read from the fitted curve at half-maximal effect.

SMILES	SW480 rereplic	MCF10A rerep	KB-V1 MDR tox	KB-3-1 cytotox	VP16 counter	RORg inh
Cc1ccc(NC(=O)Nc2nnc(N3CCCC3)s2)c(C)c1	/	/	?	i	/	/
CCOc1cc(N2CCOCC2)c(OCC)cc1NS(=O)(=O)c1ccc(Cl)s1	18µM*	6.3µM*	5.2µM*	6.5µM*	-6%	-33%
COc1cccc(-c2cncnc2NCc2ccccc2)c1	/	/	/	/	-4%	?
NC(=O)c1sc2cc(C(F)(F)F)cnc2c1-c1ccccc1	-61%	-2%	i	i	-17%	25%
COc1ccc(N2CC(C(=O)Nc3ccccc3N3CCCC3)CC2=O)c(OC)c1 (stereo not given)	21µM*	?	?	7.3µM*	/	/
O=S(=O)(NCCSc1ccccn1)c1ccc(Br)cc1	-5%	-16%	i	i	11µM*	8.9µM*
O=C(NN=Cc1ccccc1O)c1cccc([N+](=O)[O-])c1	0.58µM*	1%	?	?	/	/
CCOCCCN1CN(Cc2ccccc2)CNC1=S	-61%	0%	?	i	3.5µM*	2.5µM*
CCN(CC)S(=O)(=O)c1ccc2c(c1)c(=O)c(C(=O)N1CCN(c3ccc(F)cc3)CC1)cn2C	/	/	i	i	/	/
CC[C@]1(O)CC2CN(CCc3c([nH]c4ccccc34)[C@@](C(=O)OC)(c3cc4c(cc3OC)N(C)[C@H]3[C@@](O)(C(=O)OC)[C@H](OC(C)=O)[C@]5(CC)C=CCN6CC[C@]43[C@@H]65)C2)C1 (stereo not given in full)	0.75µM*	?	?	0.023µM*	-9%	?
COC(=O)c1sc(NC(=O)COc2ccc(OC)cc2)nc1C	4%	-2%	?	i	/	/
CCN(CC)CCN(C)Cc1nc(C(c2ccccc2)c2ccccc2)no1	?	?	i	i	1%	-18%
O=C(Nc1ccccc1)c1ccc2nc(-c3ccco3)c(-c3ccco3)nc2c1	18µM*	12µM*	?	i	?	-20%
Cc1cc(O)ccc1N=Cc1c(C(F)(F)F)[nH][nH]c1=O	-112%	?	?	i	?	11µM*
COc1ccc(CNCc2cc3c(C(C)(C)C)nn(-c4ccccc4)c3[nH]c2=O)cc1	-3%	8%	?	i	?	?
CC(C)C1C(c2ccccc2)NC(c2ccccc2)CC1(O)c1ccc(F)cc1 (stereo not given)	?	16µM*	i	i	?	?
Cc1ccccc1NC(=O)c1nc(S(C)(=O)=O)ncc1N(Cc1ccco1)Cc1sccc1C	/	/	i	i	/	/
CC1/C=C/C=C/C=C/C=C/C=C/C=C/C=C/C(OC2OC(C)C(O)C(N)C2O)CC2O[C@@](O)(CC(O)CC(O)C(O)CCC(O)CC(O)CC(=O)OC(C)[C@H](C)C1O)CC(O)C2C(=O)O (stereo not given in full)	/	/	/	/	-1%	-9%
CC(C)CC(Nc1ncnc2scc(-c3ccccc3)c12)C(=O)O (stereo not given)	4%	1%	i	i	0%	40%
Cc1cc(C)c(NC(=O)/C=C\C(=O)O)c([N+](=O)[O-])c1	0.16µM*	15%	i	i	-9%	-12%
CN1CCN(c2ncc3nc(-c4cccs4)c(=O)n(CCC#N)c3n2)CC1	/	/	/	/	6.3µM*	0.71µM*
COCCCNC(=O)C1CCN(c2cc(C)nc3c(-c4ccc(OC)c(OC)c4)c(C)nn23)CC1	/	/	i	i	/	/
CCOc1ccc(NC(=O)Cn2c(=O)n(Cc3ccco3)c(=O)c3ccc(C(=O)NC4CCCC4)cc32)cc1	/	/	?	i	/	/
COc1cc(NC(=O)C(Cc2ccccc2)NS(=O)(=O)c2cccc3nsnc23)cc(OC)c1 (stereo not given)	/	/	i	?	/	/
NC(=O)c1ccc2c(=O)n3c(-c4cc(Cl)c(N)c(Cl)c4)csc3nc2c1	30%	?	i	23µM*	-2%	-10%
SMILES	SW480 rereplic	MCF10A rerep	KB-V1 MDR tox	KB-3-1 cytotox	VP16 counter	RORg inh
CN(C)c1nc(-c2cccc(NS(C)(=O)=O)c2)nc2ccccc12	/	/	/	/	4%	44%
C/C(Cc1ccccc1)=N/NC(=O)CCCC(=O)N/N=C(/C)Cc1ccccc1	0%	0%	i	i	-4%	1%
COc1ccc(C(=O)N=c2sc3c(C)ccc(OC)c3n2C)cc1	11%	8%	5.8µM*	9.2µM*	?	-3%
O=C(NCCc1ccccc1)c1cccc(N2CCCC2=O)c1	-11%	0%	i	i	10µM*	11µM*
COCCNC(=O)C1=CC(c2ccc3c(c2)OCO3)=NS(=O)(=O)N1C	/	/	i	i	/	/
CC(C)c1nc2ccccc2c2nnc(SCC(=O)NCc3ccco3)n12	14%	?	4.1µM*	?	3%	-4%
Cc1cc(N/N=C/c2ccccc2)nc(NCc2ccccc2)n1	?	?	13µM*	i	?	4%
Cc1ccc(-n2ncc3c(NNC(=O)Cc4ccccc4)ncnc32)cc1	-17%	23µM*	?	i	?	13µM*
CC(C)(C)c1ccc(NC(=O)COc2ccc(-n3ccnc3)cc2)cc1	-6%	20%	i	i	-13%	10µM*
C/C(=N/NC(=O)c1ccco1)c1cccc(NC(=O)c2ccc(C)o2)c1	0%	28%	i	i	6%	-10%
O=C(O)c1ccc(COc2ccccc2/C=C2\NC(=O)N(Cc3ccc(F)cc3)C2=O)cc1	?	5%	i	i	-4%	23%
Cc1ccc2sc(N(CCCN(C)C)C(=O)c3ccc(S(=O)(=O)N(C)C4CCCCC4)cc3)nc2c1C	?	23µM*	18µM*	23µM*	/	/
